Test results reported in PubChem BioAssay (Tox21).
Results filed as inconclusive are left out. Activity calls are given as the source filed them. Unless noted, calls come from the whole dose curve; as a rule, active = well fitted curve in the direction sought with a large enough effect in the repeat runs; inconclusive = weak or mixed curves; inactive = no such curve, though single readings can be large; an effect the other way counts as inactive or inconclusive.

Key:
[1] = molecular target: Retinoic acid receptor RXR-alpha (Homo sapiens) (UniProt P19793); experiment: qHTS assay to identify small molecule agonists of the RXR signaling pathway (AID 1159527; calls by dose curve; note: nearly all actives have a fitted effect of over 35% in size; note: potency is the fitted concentration of half-maximal effect)
Retinoic acid receptor RXR-alpha (Homo sapiens), sequence (P19793 whole entry, looked up): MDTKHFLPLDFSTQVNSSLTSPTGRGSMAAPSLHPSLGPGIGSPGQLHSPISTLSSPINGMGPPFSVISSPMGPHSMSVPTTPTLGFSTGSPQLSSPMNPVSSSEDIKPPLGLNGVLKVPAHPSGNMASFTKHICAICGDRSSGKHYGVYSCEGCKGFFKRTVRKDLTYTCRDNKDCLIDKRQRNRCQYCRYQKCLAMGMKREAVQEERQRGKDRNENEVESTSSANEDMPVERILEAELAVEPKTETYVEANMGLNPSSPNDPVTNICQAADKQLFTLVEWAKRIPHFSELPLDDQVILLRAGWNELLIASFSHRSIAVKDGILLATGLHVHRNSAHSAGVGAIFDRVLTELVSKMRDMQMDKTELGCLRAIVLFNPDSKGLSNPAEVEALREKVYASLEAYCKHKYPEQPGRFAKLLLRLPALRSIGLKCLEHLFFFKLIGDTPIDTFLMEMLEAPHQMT
Method in brief: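 Using 9-cis retinoic acid as the reference agonist, chemicals were tested in HEK 293T cells […] for 16 hr; substrate loading lasted 2 hr at room temperature.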

[2] = qHTS assay to identify small molecule agonists of the RXR signaling pathway - cell viability counter screen (AID 1159529); note: series mostly up to about 77 µM; nearly all actives have a fitted effect of over 50% in size
Method in brief: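 Compounds dissolved in DMSO were pinned onto HEK 293T cells carrying a beta-lactamase reporter under RXR-alpha control and incubated 16 hr. Cytotoxicity was then quantified by CellTiter-Glo luminescence.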

[3] = qHTS assay to identify small molecule antagonists of the retinoic acid receptor (RAR) signaling pathway (AID 1159552; note: nearly all actives have a fitted effect of over 50% in size)
Method in brief: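 Test chemicals and DMSO controls were pin-transferred onto C3RL4 cells a day after seeding; retinol (1 uM final) followed at once. Luminescent reporter output was quantified after 6 hr of co-incubation and 30 min with detection reagent.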

[4] = qHTS assay to identify small molecule agonists of the retinoic acid receptor (RAR) signaling pathway (AID 1159553)
Method in brief: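 Luminescence was measured 30 min after luciferase reagent addition at room temperature. Before that, C3RL4 reporter cells (1,000 per well, plated overnight) were treated with compound for 6 hr at 37 C and 5% CO2.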

[5] = qHTS assay to identify small molecule antagonists of the estrogen related receptor (ERR) signaling pathway from Tox21 library - cell viability counter screen (AID 1224834); note: nearly all actives have a fitted effect of over 30% in size
Method in brief: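 CellTiter-Fluor fluorescence, read after 30 min at 37 C, measures viability of ERR cells. Cells plated at 2,000/well and incubated 6 h before pin-tool compound addition, then exposed 17.5 hours at 37 C.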

[6] = molecular target: Luciferin 4-monooxygenase (Photinus pyralis) (UniProt P08659); experiment: qHTS assay to identify small molecule inhibitors of firefly luciferase (AID 1224835); note: nearly all actives have a fitted effect of over 25% in size; note: potency is the fitted concentration of half-maximal effect; for activity change, negative = inhibition: series mostly up to about 120 µM
Luciferin 4-monooxygenase (Photinus pyralis), sequence (P08659 whole entry, looked up): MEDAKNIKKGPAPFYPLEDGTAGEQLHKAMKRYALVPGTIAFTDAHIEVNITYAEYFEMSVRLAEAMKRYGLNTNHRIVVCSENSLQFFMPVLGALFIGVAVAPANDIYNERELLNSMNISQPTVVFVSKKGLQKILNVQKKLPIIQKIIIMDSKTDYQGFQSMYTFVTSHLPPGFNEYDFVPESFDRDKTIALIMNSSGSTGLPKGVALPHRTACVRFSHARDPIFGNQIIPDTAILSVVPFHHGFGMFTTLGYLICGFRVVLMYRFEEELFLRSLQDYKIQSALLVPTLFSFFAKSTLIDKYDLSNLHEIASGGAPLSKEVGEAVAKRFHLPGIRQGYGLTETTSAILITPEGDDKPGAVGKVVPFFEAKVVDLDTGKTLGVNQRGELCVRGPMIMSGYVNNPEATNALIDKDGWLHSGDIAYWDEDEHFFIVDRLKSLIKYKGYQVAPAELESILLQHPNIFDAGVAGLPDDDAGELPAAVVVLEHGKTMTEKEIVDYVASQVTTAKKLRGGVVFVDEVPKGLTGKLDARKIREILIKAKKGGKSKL
Method in brief: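 Biochemical qHTS: compounds run as interplate titrations against purified firefly enzyme, with D-luciferin and ATP each at its KM concentration. Light output recorded by CCD imaging.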

[7] = qHTS assay to identify small molecule antagonists of the constitutive androstane receptor (CAR) signaling pathway - cell viability counter screen (AID 1224837); note: series mostly up to about 92 µM; nearly all actives have a fitted effect of over 45% in size
Method in brief: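 Cytotoxicity counter-screen: CellTiter-Fluor fluorescence after 23 h compound exposure (15-point qHTS) in double-stable HepG2-CYP2B6-hCAR cells, with 50 nM CITCO added.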

[8] = molecular target: Nuclear receptor subfamily 1 group I member 3 (Homo sapiens) (UniProt Q14994); experiment: qHTS assay to identify small molecule antagonists of the constitutive androstane receptor (CAR) signaling pathway (AID 1224838);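 note: HepG2 cells stably expressing hCAR with CYP2B6 luciferase reporter stimulated by CITCO; nearly all actives have a fitted effect of over 40% in size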
Nuclear receptor subfamily 1 group I member 3 (Homo sapiens), sequence (Q14994 whole entry, looked up): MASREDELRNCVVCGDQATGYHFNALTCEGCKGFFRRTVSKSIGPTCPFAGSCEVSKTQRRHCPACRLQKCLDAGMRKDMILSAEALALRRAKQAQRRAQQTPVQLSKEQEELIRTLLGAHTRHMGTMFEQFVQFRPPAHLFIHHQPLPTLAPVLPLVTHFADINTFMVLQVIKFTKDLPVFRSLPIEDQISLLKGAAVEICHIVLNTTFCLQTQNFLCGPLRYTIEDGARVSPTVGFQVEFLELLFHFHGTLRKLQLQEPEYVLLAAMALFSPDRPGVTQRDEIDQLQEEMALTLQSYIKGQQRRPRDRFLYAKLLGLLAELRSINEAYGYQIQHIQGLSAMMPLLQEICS
Method in brief: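 Antagonism measured as luciferase signal (ONE-Glo, 30 min, room temperature) in CAR-stimulated cells: HepG2-CYP2B6-hCAR double-stable line exposed 24 hr at 37 C to compound in a 15-point series plus 50 nM CITCO.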

[9] = qHTS assay to identify small molecule agonists of the constitutive androstane receptor (CAR) signaling pathway - cell viability counter screen (AID 1224836); note: series mostly up to about 92 µM; nearly all actives have a fitted effect of over 45% in size
Method in brief: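 23 h treatment, 37 C, 5% CO2. Cell line: HepG2 stably expressing hCAR with a CYP2B6-2.2kb construct. Co-treatment: PK11195, 0.75 uM final. Read-out: CellTiter-Fluor fluorescence intensity.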

[10] = qHTS assay to identify small molecule antagonists of the retinoid acid receptor (RAR) signaling pathway - cell viability counter screen (AID 1159551); note: nearly all actives have a fitted effect of over 35% in size
Method in brief: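 Cytotoxicity counter screen: ATP content quantified by CellTiter-Glo luminescence in C3RL4 cells treated 6 hr at 37 C with compound and retinol (1 uM final). Cells plated at 1,000/well and cultured overnight before dosing.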
% is set by controls: 0 for no effect and ±100 for the full control effect.

CCCC(CC)c1ccccc1 (stereo unspecified)
inactive: Potency [1] | outcome [2] | outcome [3] | Potency [4] | outcome [5] | Potency [6] | outcome [7] | Potency [8]

CNCCS(=O)(=O)O
inactive: Potency [1] | outcome [2] | outcome [3] | outcome [5] | Potency [6] | outcome [9] | outcome [7] | Potency [8]

O=Cc1cc2ccccc2o1
inactive: outcome [2] | outcome [10] | outcome [3] | Potency [4] | outcome [5] | Potency [6] | outcome [9] | outcome [7]

O=C(O)CSCC(=O)NC1CCSC1=O (stereo unspecified)
inactive: Potency [1] | outcome [2] | outcome [3] | Potency [4] | outcome [5] | Potency [6] | outcome [9] | outcome [7] | Potency [8]

O=C(Cn1ccnc1[N+](=O)[O-])NCc1ccccc1
inactive: Potency [1] | outcome [2] | outcome [3] | Potency [4] | outcome [5] | Potency [6] | outcome [9] | outcome [7]

CC(=O)OC1CCCCC1C(C)(C)C (stereo unspecified)
inactive: Potency [1] | outcome [2] | outcome [3] | Potency [4] | outcome [5] | Potency [6] | outcome [9] | outcome [7] | Potency [8]

CC1=NN(c2ccc(S(=O)(=O)O)cc2)C(=O)C1
inactive: outcome [2] | outcome [10] | outcome [3] | Potency [4] | outcome [5] | Potency [6] | outcome [9] | outcome [7] | Potency [8]

CCn1cc(C(=O)O)c(=O)c2cnc(N3CCCC3)nc21
inactive: activation [1] 0.584% [at 6.98 µM] | activity change, negative = cytotoxicity [2] -1.74% [at 6.97 µM] | activity, negative = inhibition [3] 5.14% [at 8.39 µM] | activation [4] 1.53% [at 8.36 µM] | viability change, negative = cytotoxic [5] 0.102% [at 8.39 µM] | activity change, negative = inhibition [6] 2.85% [at 10.5 µM] | viability change, negative = cytotoxic [9] 6.12% [at 8.39 µM] | activity change, negative = cytotoxicity [7] 1.8% [at 8.39 µM] | activity, negative = inhibition [8] -3.92% [at 8.39 µM]

CC(C)=CCC[C@@](C)(O)[C@H]1CC=C(C)CC1
inactive: Potency [1] | outcome [2] | outcome [3] | Potency [4] | outcome [5] | Potency [6] | outcome [9] | outcome [7] | Potency [8]

C=CCN1C[C@H](C(=O)N(CCCN(C)C)C(=O)NCC)C[C@@H]2c3cccc4[nH]cc(c34)C[C@H]21
inactive: Potency [1] | outcome [2] | outcome [3] | Potency [4] | outcome [5] | Potency [6] | outcome [9] | outcome [7] | Potency [8]

CCCC(=O)OCCC(C)CCC=C(C)C (stereo unspecified)
inactive: Potency [1] | outcome [2] | outcome [3] | Potency [4] | outcome [5] | Potency [6] | outcome [7] | Potency [8]

CCCCCCCCCOC(=O)c1ccccc1C(=O)OCCCCCCCCC
inactive: Potency [1] | outcome [2] | outcome [3] | Potency [4] | outcome [5] | Potency [6] | outcome [7] | Potency [8]

O=C(Cl)c1ccccc1[N+](=O)[O-]
inactive: Potency [1] | outcome [2] | outcome [3] | outcome [5] | Potency [6] | outcome [9] | outcome [7] | Potency [8]

O=[N+]([O-])c1c(Cl)cc(Cl)cc1Cl
inactive: Potency [1] | outcome [2] | outcome [3] | Potency [4] | outcome [5] | Potency [6] | outcome [9] | outcome [7] | Potency [8]

CC1c2ccccc2CN1NC(=O)c1ccc(Cl)c(S(N)(=O)=O)c1 (stereo unspecified)
inactive: Potency [1] | outcome [2] | outcome [3] | Potency [4] | outcome [5] | Potency [6] | outcome [9] | outcome [7] | Potency [8]

Cc1ccc(C(=O)O)cc1[N+](=O)[O-]
inactive: Potency [1] | outcome [2] | outcome [3] | Potency [4] | outcome [5] | Potency [6] | outcome [9] | outcome [7] | Potency [8]

OC[C@@H](O)C(O)[C@@H](O)CO (stereo partly specified)
active: Potency [1] 1.57 µM
inactive: outcome [2] | outcome [3] | Potency [4] | outcome [5] | Potency [6] | outcome [9] | outcome [7] | Potency [8]

O=Cc1ccccc1Cl
inactive: Potency [1] | outcome [2] | outcome [3] | Potency [4] | outcome [5] | Potency [6] | outcome [9] | outcome [7] | Potency [8]

Cc1cc(-c2ccccc2)nnc1NCCN1CCOCC1
inactive: Potency [1] | outcome [2] | outcome [3] | Potency [4] | outcome [5] | Potency [6] | outcome [9] | outcome [7]

Cc1c(N)cccc1Cl
inactive: Potency [1] | outcome [2] | outcome [3] | outcome [5] | Potency [6] | outcome [9] | outcome [7] | Potency [8]

CC(=O)O[C@H]1C[C@@H]2CC[C@@]1(C)C2(C)C
inactive: Potency [1] | outcome [2] | outcome [3] | Potency [4] | outcome [5] | Potency [6] | outcome [9] | outcome [7] | Potency [8]

CCCC(=O)Nc1ccc(OCC(O)CNC(C)C)c(C(C)=O)c1 (stereo unspecified)
inactive: outcome [2] | outcome [10] | outcome [3] | Potency [4] | outcome [5] | Potency [6] | outcome [9] | outcome [7]

CC/C(C)=N\O[Si](C)(O/N=C(\C)CC)O/N=C(\C)CC
inactive: Potency [1] | outcome [2] | outcome [3] | Potency [4] | outcome [5] | Potency [6] | outcome [9] | outcome [7] | Potency [8]

Cn1nnc2c(C(N)=O)ncn2c1=O
inactive: Potency [1] | outcome [2] | outcome [3] | outcome [5] | Potency [6] | outcome [9] | outcome [7]

Cc1ccnc(N)c1
inactive: Potency [1] | outcome [2] | outcome [3] | Potency [4] | outcome [5] | Potency [6] | outcome [9] | outcome [7] | Potency [8]

CN(C)CCN(C)CCO
inactive: Potency [1] | outcome [2] | outcome [3] | Potency [4] | outcome [5] | Potency [6] | outcome [9] | outcome [7] | Potency [8]

Cc1ccc(C)c([N+](=O)[O-])c1
inactive: Potency [1] | outcome [2] | outcome [3] | Potency [4] | outcome [5] | Potency [6] | outcome [9] | outcome [7] | Potency [8]

C=C(C)[C@@H]1CC=C(C)CC1
inactive: Potency [1] | outcome [2] | outcome [5] | Potency [6] | outcome [7] | Potency [8]

CC1CC(=O)CC(C)(C)C1 (stereo unspecified)
inactive: outcome [2] | outcome [3] | outcome [5] | Potency [6] | outcome [9] | outcome [7]

O=C[O][Al]([O]C=O)[O]C=O
inactive: outcome [2] | outcome [10] | outcome [3] | Potency [4] | outcome [5] | outcome [7] | Potency [8]
active: Potency [6] 63.3 µM

N[C@@H](CSCCCO)C(=O)O
inactive: activity change, negative = cytotoxicity [2] -0.377% [at 15.8 µM] | activity change, negative = cytotoxicity [10] 5.07% [at 19 µM] | activity, negative = inhibition [3] 1.93% [at 19 µM] | viability change, negative = cytotoxic [5] 1.22% [at 19 µM] | activity change, negative = inhibition [6] -1.72% [at 23.6 µM] | viability change, negative = cytotoxic [9] 3.99% [at 19 µM] | activity change, negative = cytotoxicity [7] 10% [at 19 µM]

CCN1CCCC1CN (stereo unspecified)
inactive: outcome [2] | outcome [10] | outcome [3] | outcome [5] | Potency [6] | outcome [9] | outcome [7] | Potency [8]
